PI4K2A block: qHTS for small molecular inhibitors of PI4K2A; purified PI4K2A, ADP-Glo luminescence, 1 h; stronger effect = lower value; activity change, negative = inhibition, % at 76.9 µM; actives 0.13% (n = 420,000); in the data active = activity change below about -50%; inconclusive = mostly about -30% to -49%;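 also: -100% = wells without enzyme as full effect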
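Compounds are screened against recombinant PI4K2A using PI as substrate and ATP, the latter dispensed at 300 microM. Reactions run one hour at ambient temperature before ADP-Glo detection; full inhibition defined by wells lacking enzyme.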
rTrxR1 inhibitor: qHTS Assay for Inhibitors of Mammalian Selenoprotein Thioredoxin Reductase 1 (TrxR1): qHTS | Thioredoxin reductase 1, cytoplasmic (Rattus norvegicus), O89049 | recombinant rTrxR1, NADPH fluorescence consumption, selenite substrate | Potency, µM (doses to about 114 µM), without a hit: top-dose activity change, negative = inhibition, hits mostly inhibitors | actives 1% (n = 390,000); also: potency is read from the fitted curve at half-maximal effect; nearly all actives have a fitted effect of over 65% in size
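Rat TrxR1 (90 nM in the dispensed reagent) was pre-reduced with 400 uM NADPH for 5 min at room temperature, then incubated with compound for 15 min. After 400 uM selenite was added, NADPH fluorescence (Ex 340/Em 450 nm) was followed for 8 min.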
PKM2 activator: qHTS Assay for Activators of Human Muscle isoform 2 Pyruvate Kinase; actives 0.34% (n = 260,000); purified PKM2, Kinase-Glo ATP luminescence, activation; response scale: 0% is enzyme alone, no compound; Potency, µM (highest dose often 57.5 µM), for the others: top-dose activation, hits mostly activators; AID 1631, 2009; Pyruvate kinase PKM (Homo sapiens), P14618; also: potency is read from the fitted curve at half-maximal effect; nearly all actives have a fitted effect of over 55% in size
Target sequence (P14618 whole entry, looked up, canonical isoform): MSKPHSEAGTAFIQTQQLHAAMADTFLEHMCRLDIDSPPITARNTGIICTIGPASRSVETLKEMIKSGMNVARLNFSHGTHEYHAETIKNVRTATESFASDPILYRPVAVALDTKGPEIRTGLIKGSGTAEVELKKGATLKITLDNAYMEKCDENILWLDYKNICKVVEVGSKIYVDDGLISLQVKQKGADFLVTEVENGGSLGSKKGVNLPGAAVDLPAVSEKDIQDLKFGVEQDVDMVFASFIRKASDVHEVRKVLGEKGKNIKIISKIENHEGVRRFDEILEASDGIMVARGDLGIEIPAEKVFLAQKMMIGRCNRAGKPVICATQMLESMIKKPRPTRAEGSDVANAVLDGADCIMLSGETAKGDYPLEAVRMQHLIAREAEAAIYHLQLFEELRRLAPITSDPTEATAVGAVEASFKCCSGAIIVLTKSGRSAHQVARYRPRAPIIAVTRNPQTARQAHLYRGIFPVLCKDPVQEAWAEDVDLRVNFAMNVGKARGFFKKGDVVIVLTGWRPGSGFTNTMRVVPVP
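ATP formation by purified human PK-M2, quantified via coupled luciferase luminescence after 1 h at room temperature with 0.1 mM ADP and 0.5 mM PEP final.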
TrxR1 substrate: qHTS Assay for Substrates of Mammalian Selenoprotein Thioredoxin Reductase 1 (TrxR1): qHTS; purified TrxR1 substrate turnover, NADPH consumption readout; Potency, µM (top dose mostly 114 µM), without a hit: top-dose activity change, negative = substrate turnover; actives 0.01% (n = 390,000); also: potency is read from the fitted curve at half-maximal effect; nearly all actives have a fitted effect of over 50% in size
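Rat TrxR1, dispensed at 90 nM, was prereduced with 400 uM NADPH (final) for 5 min at ~22 deg C, then incubated with compound 15 min before 400 uM selenite. A first-read NADPH fluorescence drop versus no-compound background flagged substrates.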
GALK inhibitor: qHTS Assay for Inhibitors of Human Galactokinase (GALK). actives 0.007% (n = 270,000). P51570. AID 1868, 2009. Purified GALK, Kinase-Glo residual ATP luminescence. Potency, µM (highest dose often 57.5 µM), for inactives: at the highest dose activity change, negative = inhibition, hits mostly inhibitors; also: potency is read from the fitted curve at half-maximal effect
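5 nM enzyme, 35 uM ATP, 100 uM galactose, 20 mM HEPES pH8.0, 5 mM MgCl2; 1 h RT; residual ATP by Kinase-Glo Plus luminescence, qHTS format.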
Numbers without * were called inactive; ? = inconclusive; · = no result shown; [ ] = remark or other dose. In the library only some 1.2% were active in any assay of this set; here they are far more common. Unless noted, calls follow the shape of the dose curve; as a rule, active = well fitted curve in the direction sought with a large enough effect; inconclusive = small, poorly fitted or top-dose-only effect, or another doubt; inactive = no such curve, though single readings can be large; an effect the other way counts as inactive or inconclusive. Unless noted, % is scaled to controls: 0 for no effect and ±100 for the full control effect.

SMILES	PI4K2A block	rTrxR1 inhibitor	PKM2 activator	TrxR1 substrate	GALK inhibitor
CN(Cc1ccccc1)Cc1c(O)ccc2c(=O)c(-c3ccccc3)c(C(F)(F)F)oc12	5	-17%	·	-16%	·
Clc1ccccc1Cn1nnc2c(Nc3ccccc3)ncnc21	2	27%	18%	15%	4%
CC(C)Oc1ccc(S(=O)(=O)N2CCCCCC2)c2ccccc12	-6	·	·	·	·
CNC(=O)COC(=O)c1cc(-c2ccco2)nc2ccccc12	-20	10µM*	?	1%[57.1 µM]	-2%
Cc1cccc(C(=O)Nc2nc3ncccn3c2-c2ccc(F)cc2)c1	1	·	·	·	·
COc1cc(/C=C2/C(=O)N(c3cccc(Br)c3)N=C2C)cc(OC)c1O	-54*	-38%	·	3%[2.29 µM]	·
Cc1ccc(N2C(=O)CC(c3ccccc3F)C3=C2COC3=O)cc1Cl (stereo unspecified)	-1	14%	·	1%	·
COc1ccc(C2c3c(ncn(Cc4ccco4)c3=N)Oc3ccc4ccccc4c32)cc1 (stereo unspecified)	8	16%[0.0914 µM]	?	1%	0%
Cc1ccc(/C=C2/SC(=O)NC2=S)o1	-10	56µM*	-1%	-27%	2%
O=[N+]([O-])c1cccc(Cl)c1NCCNS(=O)(=O)c1ccccc1	-2	1%	14µM*	-3%	0%
Oc1ccc(C(c2nnnn2C2CCCCC2)N2CCOCC2)cc1 (stereo unspecified)	-5	-15%[57.1 µM]	-4%	5%[57.1 µM]	4%
O=C(O)c1ccccc1/C=N/NC(=O)c1cc(-c2ccco2)nc2ccccc12	-21	?	25µM*	104%	-5%
COc1ccc(C(C)=O)cc1COC(=O)c1cc(C)nc2ccccc12	11	?	·	6%	15%
O=C(O)CC1=C(O)C(=O)N(c2ccccc2)C1c1ccc(Br)cc1 (stereo unspecified)	0	?	1%	1%	-2%
O=C(CCl)Nc1cccc(-c2cnc3ccccc3n2)c1	2	20µM*	-1%	-1%	-4%
O=C(/C=C/c1ccccc1Cl)c1ccc(O)cc1	-5	14%[57.1 µM]	-1%	10%[57.1 µM]	7%
COc1ccc(C(C#N)N2CCC(c3ccccc3)=N2)cc1OC (stereo unspecified)	-1	3.2µM*	-4%	3%[57.1 µM]	-1%
CCCCCCCN1C(Nc2ccccc2)=NC[C@@H]1Cc1ccccc1	1	11%	0%	1%	·
NC(=O)CN1C(=O)/C(=c2\sc3nc(=O)c(Cc4ccccc4)nn3c2=O)c2ccccc21	-4	18µM*	4%	3%	-2%
CCN1CCN(C(c2ccc(SC)cc2)c2c(O)cc(C)n(CCOC)c2=O)CC1 (stereo unspecified)	-1	25µM*	·	4%[57.1 µM]	·
COCCCNC(=O)C[C@H]1C[C@@]2(C(=O)OC)C(=C[C@H](C(C)C)O[C@@H]2C2CC2)N(Cc2ccco2)C1=O	0	·	·	·	·
Cc1ccc(C(C2C(=O)CC(C)(C)CC2=O)C2C(=O)CC(C)(C)CC2=O)s1	?	40µM*	21%	-13%	-1%
O=C(NCCSCc1c(F)cccc1Cl)C1CCN(S(=O)(=O)Cc2ccccc2)CC1	-5	17%	·	6%	·
CSCCC(NS(=O)(=O)c1ccc2c(c1)oc(=O)n2C)C(=O)Nc1ccc(Cl)cc1 (stereo unspecified)	3	10%	·	-4%	·
COC(=O)[C@]12C[C@H](CC(=O)N3CCCCC3)C(=O)N(Cc3ccc4c(c3)OCO4)C1=C[C@H](C(C)C)O[C@@H]2C1CC1	-2	·	·	·	·
COc1ccc(-c2nnc(C)c3nocc23)cc1	?	20µM*	·	-6%	3%
O=C(/C=C/c1ccccc1Cl)c1cccnc1	-6	7.1µM*	24%	2%	0%

Assay outcomes as filed in PubChem.
